# Screens deposited in PubChem BioAssay by National Center for Advancing Translational Sciences (NCATS).
# Only some compounds are listed: those with a hit (about 4.6% of all), similar ones and a draw of the others.
# D1 potentiator – enhances dopamine response at the human D1 receptor; HEK293 TREx D1 cells, calcium flux, dopamine EC20 potentiation; potentiation, % at 10 µM; P21728; 360,000 tested, 0.036% active; in the data active = potentiation above about 30%; note: 0% is about no effect
# Target sequence (P21728 whole entry, looked up): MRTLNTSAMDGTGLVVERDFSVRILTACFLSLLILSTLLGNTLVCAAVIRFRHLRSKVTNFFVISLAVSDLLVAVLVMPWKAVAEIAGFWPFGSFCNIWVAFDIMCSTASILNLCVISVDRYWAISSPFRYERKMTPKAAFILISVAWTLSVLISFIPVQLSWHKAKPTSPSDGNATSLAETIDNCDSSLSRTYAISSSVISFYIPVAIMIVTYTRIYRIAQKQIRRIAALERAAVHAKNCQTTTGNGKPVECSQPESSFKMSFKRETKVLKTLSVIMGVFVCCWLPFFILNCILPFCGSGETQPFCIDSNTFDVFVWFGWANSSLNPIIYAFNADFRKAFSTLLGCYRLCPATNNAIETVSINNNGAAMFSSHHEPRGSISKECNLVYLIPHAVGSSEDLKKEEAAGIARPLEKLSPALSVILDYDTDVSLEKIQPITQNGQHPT
# TRHR ag – TRH receptor (human) agonism; TRHR cells, calcium flux fluo-8, FDSS agonist mode; AID 493084; 360,000 tested, 0.18% active; activation, % at 2 µM; P34981; note: 0% is about no effect
#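 In this calcium-flux screen, cells bearing human TRHR are dye-loaded with fluo-8, baselined for 10 cycles, then exposed to library compounds; positive kinetic calcium responses during the agonist phase mark hits, with TRH as control.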
# TRHR PAM – TRH receptor (human) allosteric enhancement. P34981. TRHR cells, fluo-8 calcium fluorescence, EC20 TRH enhancement. 360,000 tested, 0.66% active. enhancement, % at 2 µM; in the data active = enhancement above about 30%; note: 0% is about no effect
#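 Enhancer read-out: after compound pinning and an initial kinetic agonist-mode read, an EC20 of TRH (10 nM final) was injected and fluo-8 calcium signal (Ex 480/Em 530) followed at 1 s/cycle for 100 cycles in TRHR-expressing cells.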
# D1 antagonist – blocks dopamine activation of the human D1 receptor; 360,000 tested, 3.2% active; activity change, negative = inhibition, % at 10 µM; HEK293 TREx D1 cells, calcium flux, dopamine EC80; stronger effect = lower value; AID 504652; in the data active = activity change below about -30%; note: % is set by controls: 0 for no effect and ±100 for the full control effect
#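 Tetracycline-induced HEK293 T-REx cells with force-coupled D1 receptor were loaded with a no-wash calcium dye. Compound was added after a 10 s baseline and read kinetically for 180 s; EC80 dopamine was then added and calcium flux followed another 180 s.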
# D1 agonist – agonists of human D1 dopamine receptor | P21728 | HEK293 T-REx D1 cells, calcium flux, agonist mode | activation, % at 2 µM | 360,000 tested, 1% active; note: 0% is about no effect
#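 Tetracycline-induced HEK293 TREx D1 cells, force-coupled to calcium signalling, were dye-loaded with a no-wash calcium kit. Compound was pin-added after a 10 s baseline. Fluorescence was read kinetically at 1 cycle/s for 180 s, with calcium rises flagged as agonism.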
# Starred values were filed as active, the others as inactive. Cut-off read from the data, not from the text of the source, unless noted: active = activation above about 30%; inactive = the rest.
SMILES,D1 potentiator,TRHR ag,TRHR PAM,D1 antagonist,D1 agonist
O=C(Cn1c(=O)n(Cc2nc(-c3ccccc3)no2)c(=O)c2cc3c(cc21)OCO3)Nc1ccc(Cl)cc1,-1,1,2,-3,7
COc1ccc(CN2C(=O)C(NC(=O)c3ccccc3C)(C(F)(F)F)N=C2c2ccccc2)cc1 (stereo unspecified),-1,-1,-2,-12,4
CC(C)c1ccc(S(=O)(=O)NCc2nc3cccnc3n2Cc2ccc(F)cc2)cc1,-3,-1,-5,-8,2
CCc1ccc(S(=O)(=O)N2CCN(c3ccc(Cl)c(Cl)c3)CC2)cc1,-3,-4,14,-12,4
O=C(NCc1ccco1)c1ccc2ccccc2c1,1,-1,3,-9,1
CSc1ccc(CNC(=O)Cn2c(-c3cccs3)cc3cc(F)ccc32)cc1,6,0,3,-2,4
O=C(O)CC(CNS(=O)(=O)c1ccccc1)c1ccccc1 (stereo unspecified),-8,1,-5,-33*,-1
CCOC(=O)c1ccc(NC(=O)Cn2ncc(Cl)c(Cl)c2=O)cc1,-3,0,1,-30,0
CC(C)NC(=S)Nc1ccc2nc3n(c(=O)c2c1)CCCCC3,-4,0,10,-79*,2
Cn1ccc2c(OCC(=O)Nc3ccc([N+](=O)[O-])cc3)cccc2c1=O,0,0,11,-37*,3
O=C(O)CN1C(=O)/C(=C\c2ccccc2OCc2ccc(Cl)cc2Cl)SC1=S,-12,-3,6,8,35*
O=C(CCC1N=C2c3ccccc3N=C(SCc3ccccc3F)N2C1=O)NCc1ccccc1 (stereo unspecified),1,-1,-1,2,2
CCc1ccc(NC(=O)Nc2cn(C)c(=O)c3ccccc23)cc1,-2,0,-4,-28,2
Cc1cc(C)n(-c2nnc(N3CCN(c4ccc(F)cc4)CC3)nn2)n1,1,-1,-1,-42*,3
CC(C)CNc1nc(NC(C)(C)C)nc(Oc2ccc(=O)n(-c3ccccc3)n2)n1,1,-1,3,16,0
Cc1ccc(C)c(OCCC(=O)N2CCN(S(=O)(=O)c3ccc([N+](=O)[O-])cc3)CC2)c1,2,0,0,-33*,3
C1CCC(Nc2nc3nonc3nc2N2CCSCC2)C1,-8,0,32*,0,4
COc1cccc(C2=NS(=O)(=O)N(C)C(C(=O)Nc3ccccc3SC)=C2)c1,-1,-1,4,4,5
CCOC(=O)c1cc(C)sc1/N=C/C1C(=O)CC(C)(C)CC1=O,-8,0,-3,-6,-2
COc1cc(Nc2ncc3c(n2)CCN(Cc2cc(F)cc(F)c2)C3)cc(OC)c1,2,1,-5,3,0
O=C(Nc1ccc(F)c(Cl)c1)c1ccc2c(=O)n3c(nc2c1)CCCCC3,-5,1,3,-58*,16
Cc1ccc(N2CCN(Cc3nnc(-c4ccc5c(c4)OCO5)o3)CC2)c(C)c1,0,0,-2,-30*,3
Cc1ccc(S(=O)(=O)N2CCCC(C(=O)Nc3ccc(C(=O)O)cc3)C2)cc1Cl (stereo unspecified),-12,0,-2,-33*,2
N/C(Cc1nc2ccccc2s1)=N\O,-3,2,-1,10,4
COc1ccccc1CN1CCCC(C(=O)N2CCCCC2)C1 (stereo unspecified),0,1,39*,-16,3
SMILES,D1 potentiator,TRHR ag,TRHR PAM,D1 antagonist,D1 agonist
CCN(CC)C(=S)SCC(=O)Nc1ncc2c(n1)CCCC2=O,0,-1,-3,-33*,0
COc1ccc(Cl)cc1NC(=O)Cn1nnc(C(=O)NCc2cccs2)c1N,4,0,3,0,3
CCc1ccc(C2C(C#N)=C(N)SC(N)=C2C#N)cc1,-3,0,1,-10,30*
CC1CCc2cc(F)cc3c(O)c(C(=O)NCC4CCCO4)c(=O)n1c23 (stereo unspecified),3,1,2,-77*,1
CC1(C(=O)NCCOc2ccccc2Cl)CC1(Cl)Cl (stereo unspecified),-5,0,1,-65*,1
CCn1c(=O)c2ccccc2n(Cc2cccc(C)c2)c1=O,-7,0,-1,-32*,-1
